Source: PubChem BioAssay (NCI)
This is part of a sample that, as a whole, favours compounds with a hit. Of some 83,000 tested, about 20% had one in any assay.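 Plates (96-well) were seeded with cells, treated with compound at one concentration, and incubated for 48 hours before percent growth was determined.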 Values without a mark were called inactive. The source made the active and inactive calls. Rule for the calls: active = growth percent below 10; inactive = the rest.

Legend:
Assay in all cases: NCI-60 one-dose screen, 48 h (100 = growth as untreated, 0 = no growth, -100 = all killed)
Conditions in all cases: 10 µM unless noted
NCI-H23 lung = tested on: NCI-H23 lung
NCI-H226 lung = tested on: NCI-H226 lung
NCI-H322M lung = tested on: NCI-H322M lung
HOP-62 NSCLC = tested on: HOP-62 NSCLC
NCI-H460 lung = tested on: NCI-H460 lung
HOP-92 NSCLC = tested on: HOP-92 NSCLC
NCI-H522 lung = tested on: NCI-H522 lung
A549/ATCC NSCLC = tested on: A549/ATCC NSCLC
786-0 renal = tested on: 786-0 renal
COLO 205 colon = tested on: COLO 205 colon
DU-145 prostate = tested on: DU-145 prostate
K-562 leukemia = tested on: K-562 leukemia
MALME-3M melanoma = tested on: MALME-3M melanoma
MDA-MB-231 breast = tested on: MDA-MB-231 breast
RXF 393 renal = tested on: RXF 393 renal
SF-268 CNS = tested on: SF-268 CNS
SF-539 CNS = tested on: SF-539 CNS
UACC-257 melanoma = tested on: UACC-257 melanoma
M14 melanoma = tested on: M14 melanoma
SF-295 CNS = tested on: SF-295 CNS

SMILES | growth (NCI-H23 lung) | growth (NCI-H226 lung) | growth (NCI-H322M lung) | growth (HOP-62 NSCLC) | growth (NCI-H460 lung) | growth (HOP-92 NSCLC) | growth (NCI-H522 lung) | growth (A549/ATCC NSCLC) | growth (786-0 renal) | growth (COLO 205 colon) | growth (DU-145 prostate) | growth (K-562 leukemia) | growth (MALME-3M melanoma) | growth (MDA-MB-231 breast) | growth (RXF 393 renal) | growth (SF-268 CNS) | growth (SF-539 CNS) | growth (UACC-257 melanoma) | growth (M14 melanoma) | growth (SF-295 CNS)
O=C(O)c1ccc([S-])cc1.[Au+].c1ccc(CN2[CH-]N(Cc3ccccc3)C(c3ccccc3)=C2c2ccccc2)cc1 | -64.8% (active) | 3.42% (active) | 7.67% (active) | -28% (active) | -29% (active) | -45% (active) | -44.9% (active) | 3.5% (active) | -70.3% (active) | -66.5% (active) | -47.2% (active) | -16.9% (active) | -68.6% (active) | -62.5% (active) | -88.9% (active) | -42.7% (active) | -1.4% (active) | -19.1% (active) | -48.1% (active) | 
CCC1(C)CC(CCNCc2ccccc2O)(c2ccc(C)cc2)CCO1 (stereo not given) | 101% | 107% | 108% | 108% | 102% | 105% | 108% | 101% | 101% | 115% | 103% | 101% | 109% | 106% | 111% | 105% | 99.1% | 107% | 104% | 
O=[N+]([O-])c1ccc(OP(=O)(CCl)N(CCCl)CCCl)cc1 (stereo not given) | 108% | 98.9% | 103% | 93.5% | 105% | 114% | 74.8% | 102% | 97.9% | 112% | 110% | 97.1% | 109% | 124% | 101% | 104% | 105% | 99.9% |  | 
[Au+].[N-]=C=O.c1ccc(CN2[CH-]N(Cc3ccccc3)C(c3ccccc3)=C2c2ccccc2)cc1 | 79.5% | 107% | 112% | 116% | 98.5% | 81.4% | 5.83% (active) | 92.7% | 90.2% | 92.5% | 86.5% | 20.8% | 70% | 86.4% | 83% | 84.5% | 110% | 99.8% | 81.3% | 
COc1cc(NC(C)CCCNC2CN3CCC2CC3)c2ncccc2c1 (stereo not given) | 84.5% | 87.4% | 63.3% | 75.8% | 106% | 46.6% | 82.1% | 95.1% | 62.5% | 35.3% | 112% | 22.8% | 81.3% | 55.1% | 66.1% | 89.6% | 82.3% | 39.9% | 51.2% | 
COc1ccc(/C=C\c2cc(OC)c(OC)c(OC)c2)cc1OCC(=O)Nc1nc2ccc(F)cc2s1 | 34.4% | 42.4% | 70.8% | 51% | 23.9% | 57.7% | 6.14% (active) | 31% | 65% | 32.3% | 30.2% | 38.1% | 38.3% | 46.7% | 9.41% (active) | 49.2% | 26.7% | 51% | 51.9% | 
O=[As](O)(O)c1ccccc1[As](=O)(O)O | 99.9% | 112% | 121% | 110% | 116% | 95.9% | 106% | 91.8% | 119% | 111% | 109% | 107% | 115% | 103% | 120% | 99.3% | 96.3% | 101% | 116% | 
CN1C(=O)N[C@H]2[C@@H]3NC(=O)c4ccc(Br)n4[C@@H]3C[C@]21O | -14.5% (active) | -17.4% (active) | -6.85% (active) | -31.8% (active) | -10.6% (active) | -9.65% (active) | -38.2% (active) | -9.09% (active) | -19.3% (active) | -49.5% (active) | -8.47% (active) | -2.38% (active) | -27.3% (active) | -28% (active) | -27.5% (active) | -2.59% (active) | -59.8% (active) |  | -70.8% (active) | -36.2% (active)
CC[C@]12C=CCN3CC[C@]4(C(=C(C(=O)OC)C1)Nc1cc(OC)c(OC(C)=O)cc14)[C@@H]32 | 20.7% | 34.4% | 39% | 20.5% | 8.27% (active) | 4.72% (active) | -1.97% (active) | 16% | 5.06% (active) | -22.8% (active) | 24.3% | 4.08% (active) | 112% | 19.7% | 37.1% | 19.5% | 11.2% |  | 13.9% | 20.4%
